This passage reports binding signal results from paper PMC7862700, “An all-to-all approach to the identification of sequence-specific readers for epigenetic DNA modifications on cytosine”.

Assay in all cases: DAPPL (digital affinity profiling via proximity ligation, sequencing); 10 mM Tris-HCl pH 7.5, 50 mM NaCl, 1 mM DTT, 4% glycerol, room temperature, 30 min; GST-TFs on glutathione beads, 16-mer random dsDNA library, 0.1% formaldehyde crosslink after washing; high values mean tight binding
What all share (details): protein: recombinant; tags: N-terminal GST; dsDNA, one strand shown

One assay concerns the target T1, ELK1 (Homo sapiens, UniProt P19419 1-428).
T1 sequence: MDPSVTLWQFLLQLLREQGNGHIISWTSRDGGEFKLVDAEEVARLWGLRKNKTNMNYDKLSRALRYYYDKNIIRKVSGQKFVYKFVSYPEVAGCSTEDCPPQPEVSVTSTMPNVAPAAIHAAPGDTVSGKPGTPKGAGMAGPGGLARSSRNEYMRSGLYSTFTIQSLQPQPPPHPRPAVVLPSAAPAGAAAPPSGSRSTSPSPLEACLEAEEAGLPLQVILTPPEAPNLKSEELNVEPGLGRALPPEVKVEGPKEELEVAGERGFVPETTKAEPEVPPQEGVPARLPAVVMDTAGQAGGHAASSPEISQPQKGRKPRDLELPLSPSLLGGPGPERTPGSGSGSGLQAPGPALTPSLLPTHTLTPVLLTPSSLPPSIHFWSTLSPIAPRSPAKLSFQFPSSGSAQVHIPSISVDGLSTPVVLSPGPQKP
A digest of the protocol:
(§1)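 Binding signal is given per hexamer as its read frequency for a factor divided by its frequency in the tag-only sample. GST-fused human transcription factors were expressed in yeast, captured on glutathione beads, barcoded with DNA and pooled with that sample, then incubated with 200 nmole of a 16-mer random double-stranded DNA library in Tris/NaCl/DTT/glycerol buffer for 30 min at room temperature. The pools were then washed, crosslinked, proximity-ligated, amplified by PCR and sequenced on an Illumina NextSeq500.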

Another assay deals with T2, GABPA (Homo sapiens, UniProt Q06546 1-454).
T2 sequence: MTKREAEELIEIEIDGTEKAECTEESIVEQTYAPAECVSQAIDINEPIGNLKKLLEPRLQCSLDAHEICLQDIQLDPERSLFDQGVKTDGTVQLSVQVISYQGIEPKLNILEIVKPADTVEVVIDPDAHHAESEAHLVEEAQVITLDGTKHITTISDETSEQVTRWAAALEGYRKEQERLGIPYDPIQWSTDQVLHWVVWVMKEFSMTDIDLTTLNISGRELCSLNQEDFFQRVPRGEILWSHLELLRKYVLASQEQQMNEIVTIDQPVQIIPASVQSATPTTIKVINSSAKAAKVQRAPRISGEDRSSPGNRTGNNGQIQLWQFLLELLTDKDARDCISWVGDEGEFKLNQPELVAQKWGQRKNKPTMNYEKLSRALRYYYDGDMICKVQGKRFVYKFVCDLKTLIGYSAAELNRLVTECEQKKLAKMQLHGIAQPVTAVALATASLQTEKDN
A digest of the protocol: as §1

In a further assay the target is ELF1 (Homo sapiens, UniProt P32519 1-619). A digest of the protocol: as §1
The target of the next assay is T3, ELK3 (Homo sapiens, UniProt P41970 1-407).
T3 sequence: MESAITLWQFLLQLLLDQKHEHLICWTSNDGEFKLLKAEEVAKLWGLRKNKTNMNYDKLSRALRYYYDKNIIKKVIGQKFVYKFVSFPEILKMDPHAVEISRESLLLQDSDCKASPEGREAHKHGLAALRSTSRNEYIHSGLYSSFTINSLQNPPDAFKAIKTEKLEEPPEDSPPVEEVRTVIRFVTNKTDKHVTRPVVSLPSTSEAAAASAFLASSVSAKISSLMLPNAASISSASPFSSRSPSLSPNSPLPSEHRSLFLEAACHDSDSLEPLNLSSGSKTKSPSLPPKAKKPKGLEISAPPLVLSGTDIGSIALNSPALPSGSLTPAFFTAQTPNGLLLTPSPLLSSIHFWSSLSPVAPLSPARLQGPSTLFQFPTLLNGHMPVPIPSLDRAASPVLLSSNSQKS
Put shortly: as §1

Another assay concerns the target T4, ELK4 (Homo sapiens, UniProt P28324-2 1-405).
T4 sequence: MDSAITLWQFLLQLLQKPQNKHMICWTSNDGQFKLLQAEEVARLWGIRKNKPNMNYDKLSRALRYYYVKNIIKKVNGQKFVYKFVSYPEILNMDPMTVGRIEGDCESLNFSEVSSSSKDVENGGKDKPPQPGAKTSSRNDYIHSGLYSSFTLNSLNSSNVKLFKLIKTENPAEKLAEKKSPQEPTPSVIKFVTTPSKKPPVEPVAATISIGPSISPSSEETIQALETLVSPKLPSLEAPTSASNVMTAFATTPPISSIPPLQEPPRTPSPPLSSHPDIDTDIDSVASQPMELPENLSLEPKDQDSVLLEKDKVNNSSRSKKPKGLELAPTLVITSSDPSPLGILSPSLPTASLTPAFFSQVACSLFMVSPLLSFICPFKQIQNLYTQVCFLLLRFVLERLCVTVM
A digest of the protocol: as §1

In the next assay the target is T5, ETV2 (Homo sapiens, UniProt O00321 1-342).
T5 sequence: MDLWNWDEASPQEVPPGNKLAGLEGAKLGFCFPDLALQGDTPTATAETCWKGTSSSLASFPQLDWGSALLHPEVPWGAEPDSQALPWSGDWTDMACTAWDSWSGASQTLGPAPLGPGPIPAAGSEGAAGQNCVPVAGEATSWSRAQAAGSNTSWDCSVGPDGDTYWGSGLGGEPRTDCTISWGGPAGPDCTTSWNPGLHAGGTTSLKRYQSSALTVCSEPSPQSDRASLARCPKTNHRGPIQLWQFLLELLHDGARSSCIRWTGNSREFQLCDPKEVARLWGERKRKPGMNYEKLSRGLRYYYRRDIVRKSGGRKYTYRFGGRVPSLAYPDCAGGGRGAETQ
A digest of the protocol:
as §1

Another assay addresses T6, ELF3 (Homo sapiens, UniProt P78545 1-371).
T6 sequence: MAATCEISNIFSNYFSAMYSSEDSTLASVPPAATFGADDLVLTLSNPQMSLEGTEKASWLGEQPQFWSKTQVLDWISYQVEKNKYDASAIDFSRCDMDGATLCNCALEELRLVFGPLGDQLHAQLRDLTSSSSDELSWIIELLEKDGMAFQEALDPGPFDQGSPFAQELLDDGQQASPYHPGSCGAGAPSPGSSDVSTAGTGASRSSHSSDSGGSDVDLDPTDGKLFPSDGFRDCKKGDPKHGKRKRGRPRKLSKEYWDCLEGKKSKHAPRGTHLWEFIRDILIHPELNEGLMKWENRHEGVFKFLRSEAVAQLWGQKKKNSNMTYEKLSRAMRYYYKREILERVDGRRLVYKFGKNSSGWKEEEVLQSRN
A digest of the protocol:
as §1

The next assay addresses T7, ERF (Homo sapiens, UniProt P50548 1-548).
T7 sequence: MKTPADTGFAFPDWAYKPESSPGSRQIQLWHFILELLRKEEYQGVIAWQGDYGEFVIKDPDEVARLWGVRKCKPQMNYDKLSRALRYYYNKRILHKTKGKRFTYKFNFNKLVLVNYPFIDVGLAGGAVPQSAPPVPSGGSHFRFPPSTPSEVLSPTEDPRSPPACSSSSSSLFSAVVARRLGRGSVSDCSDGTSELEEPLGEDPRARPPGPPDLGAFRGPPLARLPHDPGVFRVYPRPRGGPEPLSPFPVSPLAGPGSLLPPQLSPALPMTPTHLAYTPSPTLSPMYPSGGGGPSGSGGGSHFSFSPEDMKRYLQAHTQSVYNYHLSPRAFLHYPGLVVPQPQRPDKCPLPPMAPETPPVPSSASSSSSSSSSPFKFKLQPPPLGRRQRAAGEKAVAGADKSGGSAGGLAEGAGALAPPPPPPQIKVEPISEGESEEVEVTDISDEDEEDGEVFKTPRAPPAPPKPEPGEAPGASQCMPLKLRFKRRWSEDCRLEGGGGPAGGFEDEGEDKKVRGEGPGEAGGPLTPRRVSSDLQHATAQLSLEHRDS
A digest of the protocol:
as §1

In a further assay the target is T8, SPDEF (Homo sapiens, UniProt O95238 1-335).
T8 sequence: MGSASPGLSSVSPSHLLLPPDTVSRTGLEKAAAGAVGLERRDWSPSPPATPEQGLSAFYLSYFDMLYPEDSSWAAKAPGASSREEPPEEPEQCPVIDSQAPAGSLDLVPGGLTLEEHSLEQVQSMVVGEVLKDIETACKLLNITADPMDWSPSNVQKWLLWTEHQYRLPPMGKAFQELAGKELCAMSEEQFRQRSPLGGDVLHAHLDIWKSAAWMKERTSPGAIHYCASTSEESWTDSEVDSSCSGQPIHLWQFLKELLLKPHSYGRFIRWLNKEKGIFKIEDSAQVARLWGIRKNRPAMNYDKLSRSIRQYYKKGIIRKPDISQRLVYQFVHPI
Put shortly:
as §1

The next assay concerns the target T9, ETV3 (Homo sapiens, UniProt P41162-2 1-143).
T9 sequence: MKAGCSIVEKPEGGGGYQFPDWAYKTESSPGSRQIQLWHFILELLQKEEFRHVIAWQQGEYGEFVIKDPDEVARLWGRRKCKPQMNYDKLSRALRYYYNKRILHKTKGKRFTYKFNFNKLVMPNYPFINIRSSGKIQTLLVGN
A digest of the protocol:
as §1

For the next assay, the target named is ETV6 (Homo sapiens, UniProt P41212 1-452). Put shortly:
as §1

ELF1, sequence (P32519 whole entry): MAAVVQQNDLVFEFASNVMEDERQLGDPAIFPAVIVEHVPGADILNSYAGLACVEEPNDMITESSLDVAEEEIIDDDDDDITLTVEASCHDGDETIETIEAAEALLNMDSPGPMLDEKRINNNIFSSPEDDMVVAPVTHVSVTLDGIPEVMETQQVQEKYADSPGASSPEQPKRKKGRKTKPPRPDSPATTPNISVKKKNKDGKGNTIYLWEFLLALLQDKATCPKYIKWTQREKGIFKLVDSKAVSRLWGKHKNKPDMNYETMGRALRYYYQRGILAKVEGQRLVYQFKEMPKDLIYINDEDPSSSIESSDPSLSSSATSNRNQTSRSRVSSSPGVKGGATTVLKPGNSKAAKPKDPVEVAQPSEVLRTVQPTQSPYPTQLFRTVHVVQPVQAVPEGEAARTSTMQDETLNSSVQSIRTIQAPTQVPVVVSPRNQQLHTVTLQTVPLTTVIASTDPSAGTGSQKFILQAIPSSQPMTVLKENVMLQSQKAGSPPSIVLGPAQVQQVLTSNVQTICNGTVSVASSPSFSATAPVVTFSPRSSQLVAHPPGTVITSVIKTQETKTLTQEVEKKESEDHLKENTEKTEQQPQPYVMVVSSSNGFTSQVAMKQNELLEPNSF
ETV6, sequence (P41212 whole entry): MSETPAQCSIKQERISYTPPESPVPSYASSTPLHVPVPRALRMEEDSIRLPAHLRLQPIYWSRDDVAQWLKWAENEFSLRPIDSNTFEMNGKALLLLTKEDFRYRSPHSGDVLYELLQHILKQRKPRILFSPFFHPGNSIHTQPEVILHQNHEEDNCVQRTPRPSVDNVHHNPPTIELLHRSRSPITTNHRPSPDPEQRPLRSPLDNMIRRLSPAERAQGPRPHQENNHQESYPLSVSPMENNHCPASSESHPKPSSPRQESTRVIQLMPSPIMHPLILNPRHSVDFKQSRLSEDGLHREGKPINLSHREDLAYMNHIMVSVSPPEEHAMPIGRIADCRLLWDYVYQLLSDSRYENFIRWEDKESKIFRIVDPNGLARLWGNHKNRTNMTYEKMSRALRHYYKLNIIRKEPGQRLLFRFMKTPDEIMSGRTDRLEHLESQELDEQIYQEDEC

CAAACG: the binding signal with ELK1 is 1.04 fold enrichment (6-mer frequency, TF over GST control); with GABPA, 1.05 fold enrichment (6-mer frequency, TF over GST control); with ELF1, 1.04 fold enrichment (6-mer frequency, TF over GST control); with ELK3, 1.07 fold enrichment (6-mer frequency, TF over GST control); in the assay with ELK4, 1.05 fold enrichment (6-mer frequency, TF over GST control); with ETV2, 1.02 fold enrichment (6-mer frequency, TF over GST control). The binding signal with ELF3 was 1.06 fold enrichment (6-mer frequency, TF over GST control); with ERF it was 1.03 fold enrichment (6-mer frequency, TF over GST control); in the assay with SPDEF, 1.02 fold enrichment (6-mer frequency, TF over GST control); with ETV3, 1.04 fold enrichment (6-mer frequency, TF over GST control); in the assay with ETV6, 1.02 fold enrichment (6-mer frequency, TF over GST control).
